Bioassay records (PubChem)
NS1 function inh – inhibitors of influenza NS1 protein function; Potency, µM (titrated, usually from 46.1 µM); 270,000 tested, 0.4% active; AID 2326; calls by dose curve; note: actives are rising curves; nearly all actives have a fitted effect of over 50% in size
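Compounds were scored for reversing the slow growth caused by influenza A NS1 in S. cerevisiae, measured by optical density at 600 nm. Assay medium contained 2% galactose at pH 6.0; NS1-free yeast of the same strain were the positive control.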
Pf growth 48h – inhibits P. falciparum growth in the first generation, 48 h. P. falciparum luciferase growth in erythrocytes, 48 h. Potency, µM (series often up to 28.7 µM), actives largely listed as inhibitors. 310,000 tested, 5.9% active
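In quantitative HTS format, infected erythrocytes bearing luciferase-reporter parasites were treated for a single generation at 37 C. Luminescence after adding detection reagent served as the growth measure.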
AMA1-RON2 inh – disrupts binding of P. falciparum AMA1 to RON2 | AlphaScreen AMA1-biotinylated RON2 peptide binding | Potency, µM (titrated, usually from 58.2 µM), hits mostly inhibitors | 360,000 tested, 0.2% active | AID 720542; note: nearly all actives have a fitted effect of over 45% in size
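AMA1 (3D7) with his tag at 25 nM final met compounds first, then biotinylated RON2 peptide at 25 nM; detection used donor plus acceptor beads, 10 µg/mL apiece, read by AlphaScreen after 30 min at room temperature.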
Sm TGR block – S. mansoni TGR enzyme inhibition | Q962Y6 | purified TGR, DTNB reduction, TNB absorbance 405 nm | Potency, µM (doses to about 114 µM), actives largely listed as inhibitors | 360,000 tested, 3% active | AID 485364; note: nearly all actives have a fitted effect of over 60% in size
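Kinetic colorimetric format: TGR-catalysed, NADPH-driven DTNB reduction monitored via TNB absorbance. Enzyme dispensed at 20 nM; compound exposure 15 min at room temperature before reaction start.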
Pf growth 96h – inhibits malaria parasite growth, 96 h. Potency, µM (top dose mostly 28.7 µM), most hits filed as inhibitors. 320,000 tested, 6.9% active. P. falciparum luciferase reporter growth, 96 h
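Plates of compound plus infected erythrocytes (2% hematocrit, 0.05% parasitemia final) incubate 96 hours, 37 C, 5% CO2. Detection reagent added; reduced luminescence from the parasites' luciferase reporter flags inhibition.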
A number is an active result; – = inactive; ? = inconclusive; · = no result shown; [ ] = another dose, or the depositor's remark. This is a sample that favours compounds with a hit; in the whole collection about 11% have one here. Unless noted, calls come from the whole dose curve; as a rule, active = well fitted curve in the direction sought with a large enough effect; inconclusive = small, poorly fitted or top-dose-only effect, or another doubt; inactive = no such curve, though single readings can be large; an effect the other way counts as inactive or inconclusive.

SMILES	NS1 function inh	Pf growth 48h	AMA1-RON2 inh	Sm TGR block	Pf growth 96h
N#Cc1sc2nc3c(cc2c1N)CCCC3	–	–	–[11.6 µM]	–	11.7µM
COc1ccc(N2CCN(CNC(=O)c3ccccc3)CC2)cc1	–	–	–	–	–
COc1cccc(N=Cc2c(O)n(Cc3ccco3)c(=O)[nH]c2=O)c1	–	–	–	25µM	–
O=C(c1cccc2cccc(O)c12)N1CCCCC1	–	–	–	40µM	–
CN(Cc1ccccc1)C(=O)c1ccc(S(=O)(=O)N(C)c2ccccc2)cc1	·	·	–	·	·
Cc1nc(S(=O)(=O)N2CCN(c3ccccc3F)CC2)cn1C	·	·	·	–	·
COc1cc2c3nnc(-c4ccc(F)cc4)c-3cn(Cc3ccccc3F)c2cc1OC	·	0.37µM	–	–	0.738µM
COc1ccc(OC)c(NC(=O)c2ccc(-c3nc(COc4ccccc4)c(C)o3)cc2)c1	·	·	·	–	·
O=C(c1ccc(S(=O)(=O)Nc2ccccc2F)cc1)N1CCCC1	·	–	–	–	–
Cc1cccc(-n2c(O)c(C)c(=O)[nH]c2=S)c1	–	?	–	40µM	–
C=CCONC(=O)Cc1ccccc1	·	·	–	·	·
CC(=O)CC(=O)Nc1ccc(C(N)=O)cc1	–	–	–	–	?
Cc1c(NC(=O)c2c(F)cccc2F)c(=O)n(-c2ccccc2)n1C	–	–	–	–	–
CCN(CC)C(=O)OCCc1cc2ccccc2c(=O)o1	·	–	–	3.2µM	?
COC(=O)C1=C(c2ccc(OC(F)(F)F)cc2)C[C@@H]2CC[C@H]1N2C(=O)NCCNC(C)=O	·	?	–	–	–
COc1ccc(N(C(=O)Cn2nnc3ccccc32)C2(C(=O)NC3CCCC3)CCCCC2)cc1	–	13.1µM	–	–	13.1µM
CSc1nc(C)c(C(=O)C[n+]2ccccc2C)cc1C#N	–	14.7µM	–	–	?
Cc1cc2nc(-c3ccc(F)cc3)c(CC(C)(C)C)n2c(C)c1Br	·	·	–	·	·
O=C(N1CCCCC1)C1(c2ccccc2)CCOCC1	?	–	–	–	11.7µM
Cc1ccc(S(=O)(=O)N(C)/N=C/C=C/c2ccccc2)cc1	–	–	–[2.32 µM]	–	–
C/C(=N\NC(=S)Nc1ccc(F)cc1)C1CC1	–	?	–	–	12µM
O=c1cc(Nc2cccc(Br)c2)[nH]c(=O)[nH]1	·	–	–	–	12µM
O=C(O)Cc1ccc(NC(=O)c2ccc(NC(=O)C3CC3)cc2)cc1	–	–	–	–	5.9µM
COc1ccc(CN2C(=O)c3ccccc3C2C(=O)NCC2CCCO2)c(OC)c1 (stereo not given)	–	–	–	–	4.7µM
CCOC(=O)c1c(NC(=O)c2c(N)n(CCCOC)c3nc4ccccc4nc23)sc2c1CCCC2	–	?	–	–	?
SMILES	NS1 function inh	Pf growth 48h	AMA1-RON2 inh	Sm TGR block	Pf growth 96h
CC(CCc1ccc(O)cc1)NC(c1ccccc1)c1ccc(Cl)cc1 (stereo not given)	–	9.3µM	–	–	?
CCn1nnnc1SCC(=O)N1N=C(c2cccs2)CC1c1cccs1 (stereo not given)	·	–	–	–	–
Cc1ccc2[nH]c(=O)c3cc(C(=O)N(C)c4ccccc4C)sc3c2c1	–	–	–	–	–
O=C(O)c1ccc(Cl)c(S(=O)(=O)NCc2ccco2)c1	–	–	–	?	–
O=C(NC(C(=O)c1ccccc1)N1CCOCC1)c1ccccc1 (stereo not given)	–	–	–	–	10µM
Cc1ccc(S(=O)(=O)N2CCOCC2)cc1C(=O)OCC(=O)NC1CCCC(C)C1C (stereo not given)	·	?	–	–	?
O=C(Nc1ccc(NC(=O)c2cccs2)cc1)c1ccc(Br)o1	–	·	–	–	–
CSc1ncc(CN2CCc3c([nH]c4ccccc34)C2c2cccc(O)c2)cn1 (stereo not given)	–	4.1µM	–	–	–
COc1ccc(CC(C)NCCC(c2ccccc2)c2ccccc2)cc1 (stereo not given)	–	?	–	–	10µM
CCOC(=O)N1CCN(C(=O)CSc2nnc(-c3ccc(C)c(C)c3)o2)CC1	–	·	–	–	9.3µM
CCOC(=O)c1[nH]c(=O)[nH]c1CSc1nc(C)cc(C)n1	–	?	–	35µM	·
Cc1nc(Oc2ccc(S(=O)(=O)N3CCOCC3)cc2Cl)c2c3c(sc2n1)CCCC3	–	?	–	–	13.1µM
O=C(/C=C1\C(=O)Nc2ccccc21)/C=C1\C(=O)Nc2ccccc21	–	–	–	13µM	?
Cc1nn(C)c(C)c1CN(C)C(=O)c1cc2n(n1)C(C(F)(F)F)CC(c1cccs1)N2 (stereo not given)	–	?	–	–	9.3µM
CCOC(=O)CCc1c(C)nc(SCCCn2c(=O)[nH]c3ccccc32)c(C#N)c1C	–	?	–	–	–
Cc1nn(C(C)C)c(C)c1CN1CCCC(C(=O)c2cccc(OC(C)C)c2)C1 (stereo not given)	–	?	–	–	12µM
COc1cc(C(C(=O)NC2CCCC2)N(C(=O)c2snc(C(N)=O)c2N)C2CCCC2)cc(OC)c1OC (stereo not given)	–	?	–	–	?
Cc1ccccc1Nc1nc(N)nc(COC(=O)CCNS(=O)(=O)c2ccccc2)n1	·	11.7µM	–	–	?
Nc1cc(C(F)(F)F)ccc1C(=O)O	–	–	·	–	–
Cc1cccc(C)c1OCCSc1nc2ccccc2n1CC(=O)O	–	–	–	–	12µM
Cc1cccc(C(CC(=O)N2CCCCC2)c2ccccc2)c1O (stereo not given)	–	–	–	28µM	–
Cc1ccc2c(c1)nnn2C1CCN(CC(=O)N(c2ccccc2)c2ccccc2)CC1	–	6.6µM	–	–	12µM
O=C1c2ccccc2C2(c3ccc(Cl)cc3)NCCN12 (stereo not given)	–	–	–	–	13µM
N#Cc1ccc(C(=O)OCCCc2cc3ccccc3c(=O)o2)cc1	·	–	–	50µM	–
COc1ccc(C(=O)CSC2=C(C#N)C3(CCCCC3)C(C#N)=C(N)N2)cc1	–	11.7µM	–	–	–
Cc1noc(C)c1NC(=O)N(C)C[C@H]1Oc2c(NS(=O)(=O)c3cn(C)cn3)cccc2C(=O)N([C@H](C)CO)C[C@@H]1C	·	·	–	·	·
Cc1ccc(C(=O)OCn2nnc3ccccc3c2=O)cc1[N+](=O)[O-]	·	–	–	–	2.6µM
COc1ccc(-c2cc3nc(-c4ccccc4)cc(N4CCC(O)CC4)n3n2)cc1	–	10µM	–	–	–
